Assay [1] deals with Aldehyde dehydrogenase, mitochondrial (Homo sapiens) (UniProt P05091). Nature of the assay: qHTS for Inhibitors of the Aldehyde Dehydrogenase Family (ALDH2) Primary screen (AID 2061308; further: nearly all actives have a fitted effect of over 55% in size). (In general: Quantitative high-throughput screening tests each substance at several concentrations.)
Assay [2] addresses Retinaldehyde dehydrogenase 3 (Homo sapiens) (UniProt P47895). The assay is described as follows: qHTS for Inhibitors of the Aldehyde Dehydrogenase Family (ALDH1A3) Primary screen (AID 2061315).

Inconclusive results are not listed. Entries that show only a call come without a potency. Activity calls are given as the source filed them. The call rests on the fitted dose curve; in most records, active means well fitted curve in the direction sought with a large enough effect; inconclusive means small, poorly fitted or top-dose-only effect, or another doubt; inactive means no such curve, though single readings can be large; an effect the other way counts as inactive or inconclusive.

Consider `N#Cc1cccc(-c2noc(-c3ccccc3F)n2)c1`, for which the Potency result in assay [1] and in assay [2] was “inactive” in each case.

With `CCCn1c(C)nc2c(NCCN(C)C)nc(C)nc21`, the Potency entry in assay [1] and in assay [2] was “inactive” in each case.

With `CCOC(=O)C1CCC(C(=O)Nc2ccc([S+](=O)([O-])Nc3nccs3)cc2)CC1` (stereo not given), the Potency entry in assay [1] and in assay [2] was “inactive” in each case.

On to `C/C=C\C1=CCCC1Nc1ncnc2ccc(-c3c(C)noc3C)cc12` (stereo not given), for which the Potency entry in assay [1] and in assay [2] was “inactive” in each case.

For `COc1ccc(C2Nc3ccccc3C(=O)N2Cc2cccnc2)cc1COc1c(C)cc(NC(C)=O)cc1C` (stereo not given), the Potency result in assay [1] and in assay [2] was “inactive” each time.

For `COc1cc2nc(Nc3ccccc3)nc(NC3CC3)c2cc1OC`, the Potency entry in assay [1] and in assay [2] was “inactive” in each case.

With `CC(C)c1ccccc1-c1ncc(F)c(NCc2ccc(-n3ccnn3)cc2)n1`, the Potency result in assay [1] and in assay [2] was “inactive” throughout.

As to `CCOc1ccc(CCNC(=O)c2cc3sccc3n2CCN2CCN(C)CC2)cc1OCC`, the Potency entry in assay [1] and in assay [2] was “inactive” in each case.

Consider `O=C(O)c1ccc(O)c2ncc(N3CCCN(CCCc4ccncc4)CC3)cc12`, for which the Potency entry in assay [1] and in assay [2] was “inactive” each time.

Take `S=P(c1ccccc1)(c1ccccc1)c1nc(CCCc2ccccc2)n2ccccc12`: the Potency entry in assay [1] and in assay [2] was “inactive” each time.

`Cc1nc(CCN(C)c2ncnc3ccc(-c4ccc5c(c4)OCO5)cc23)cs1`: the Potency result in assay [1] and in assay [2] was “inactive” in each case.

Take `c1cncc(CNc2ncnc3ccc(-c4ccc5c(c4)OCO5)cc23)c1`: the Potency result in assay [1] and in assay [2] was “inactive” each time.

For the compound `COc1cc(OC)cc(-c2nnc3n2N=C(c2ccc(OC)cc2OC)CS3)c1`, the Potency result in assay [1] and in assay [2] was “inactive” each time.

In the case of `CCCCN1C(=O)c2ccccc2NC1c1ccc(OC)c(COc2c(C)cc(NC(C)=O)cc2C)c1` (stereo not given), the Potency entry in assay [1] and in assay [2] was “inactive” throughout.

With `Cc1ccc(NS(=O)(=O)c2ccc3c(c2)CCC(=O)N3)cc1Cl`, the Potency entry in assay [1] and in assay [2] was “inactive” throughout.

The values above are taken from PubChem BioAssay (NCATS).
